What was measured:
PEG-3 [1] = target: PEG-3 (UniProt Q6IN02); assay: Peg3 promoter luciferase inhibitors, potency, dose response, cell-based, HeLa, CREF/GAPDH counter-screen panel (AID 624167); details: CREF/GAPDH counter-screens; HeLa PEG-Prom luciferase reporter, overnight, run 1, dose range 1, at 100 µM (top of the series) unless noted
PEG-3 [2] = target: PEG-3 (UniProt Q6IN02); assay: as above; details: CREF/GAPDH counter-screens; HeLa PEG-Prom luciferase reporter, overnight, run 2, dose range 1, at 100 µM (top of the series) unless noted

PEG-3, sequence (Q6IN02 whole entry, looked up): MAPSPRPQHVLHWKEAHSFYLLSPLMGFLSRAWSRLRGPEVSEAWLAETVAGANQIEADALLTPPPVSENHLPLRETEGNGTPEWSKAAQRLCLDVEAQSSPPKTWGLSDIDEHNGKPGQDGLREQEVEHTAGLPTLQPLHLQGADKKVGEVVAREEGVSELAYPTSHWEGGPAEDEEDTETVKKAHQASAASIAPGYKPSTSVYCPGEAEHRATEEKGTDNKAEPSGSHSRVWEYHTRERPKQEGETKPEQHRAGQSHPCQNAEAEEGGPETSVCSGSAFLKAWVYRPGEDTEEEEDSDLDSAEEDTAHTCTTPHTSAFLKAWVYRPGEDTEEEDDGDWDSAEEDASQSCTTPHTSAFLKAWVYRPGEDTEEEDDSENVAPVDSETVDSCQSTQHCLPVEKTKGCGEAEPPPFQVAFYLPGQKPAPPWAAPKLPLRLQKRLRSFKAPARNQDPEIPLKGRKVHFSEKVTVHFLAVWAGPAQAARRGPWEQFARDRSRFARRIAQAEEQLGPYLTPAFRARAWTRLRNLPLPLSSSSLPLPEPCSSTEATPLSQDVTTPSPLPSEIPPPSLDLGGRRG

Row | Compound | inhibition (PEG-3 [1]) [%] | inhibition (PEG-3 [2]) [%]
1 | Cc1cccc(CN2C(=O)[C@H]3Cc4c([nH]c5ccccc45)C(C)(C)N3C2=O)c1 | 97.5 | 101
2 | CCCCCCOc1ccc(/C(C)=N/NC2=NCCN2)cc1 | 101 | 101
3 | CCC1CCCCN1S(=O)(=O)c1ccc(C(=O)N(CCCN(C)C)c2nc3cc4c(cc3s2)OCO4)cc1 (stereo not drawn) | 101 | 96.1
4 | Cc1ccc(S(=O)(=O)N2CCCCC2)cc1C(=O)N(C)CC(=O)Nc1ccc(Cl)c(C(F)(F)F)c1 | 74.6 | 60.6
5 | CCOC(=O)c1sc2nc(CSc3ccccc3)nc(N3CCCN(C)CC3)c2c1C | 101 | 99
6 | CCN1C/C(=C/c2ccc(N3CCOCC3)cc2)C(=O)/C(=C/c2ccc(N3CCOCC3)cc2)C1 | 94.6 | 96.4
7 | O=C(Nc1ccc(-c2cn3ccsc3n2)cc1)c1ccc(F)c(S(=O)(=O)N2CCOCC2)c1 | 0.918 | -62.2
8 | Cc1c(CCOC(=O)C23CC4CC(CC(C)(C4)C2)C3)sc[n+]1CC(=O)c1ccccc1 | 99.3 | 97.8
9 | CCOC(=O)/C(=C\c1ccccc1)C(=O)CCN1CCOCC1 | 102 | 102
10 | COc1ccc(NS(=O)(=O)c2ccc3ccccc3c2)c2ncccc12 | 57.9 | 73.1
11 | CCOc1ccc(Nc2c3ccccc3nc3ccccc23)cc1 | 97.9 | 101
12 | CN(C)c1ccc(/C=N/NC(=O)c2nnn(-c3nonc3N)c2COc2ccc(F)cc2)cc1 | 2.41 | -13.2
13 | CC(=O)Nc1ccc(S(=O)(=O)N(Cc2ccco2)Cc2cc3ccccc3[nH]c2=O)cc1 | 91.7 | 71.7
14 | CCOC(=O)c1c(NC(=O)COc2ccccc2F)sc2c1CC(C)(C)NC2(C)C | 89.1 | 102
